Screening results as filed in PubChem BioAssay.
Compounds with a hit are over-represented: about 2.8% of the library has one in this group of screens.
esBAF inh: SWI/SNF esBAF complex inhibition. reporter increase, % at 12.5 µM. actives 2% (n = 350,000). mouse ES cells, Bmi1-luciferase knock-in reporter, 24 h; 100% = twice the neutral-well signal. AID 602393; in the data active = activation above about 40%; inconclusive = no clear call, values can overlap the other calls;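 also: a rise in the Bmi1 reporter signal indicates esBAF inhibition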
MITF TRPM1 HTS: activators of MITF-driven TRPM1 promoter activity in SK-MEL-5 cells; SK-MEL-5 TRPM1-promoter luciferase, 24 h; % of positive control, neutral wells = 0; activation, % at 12.5 µM; actives 0.75% (n = 300,000); AID 588334;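 active = mean activation of at least 80% with every replicate also reaching 80%; inconclusive = mean reaches 80% but some replicate falls short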
Wnt act: activators of Wnt/beta-catenin signaling; actives 1.2% (n = 300,000); activation, % at 9.35 µM; Wnt/beta-catenin reporter cell assay, activator, plate reader; in the data active = activation above about 30%, passing the limit was not always enough; inconclusive = no clear call, values can overlap the other calls
FXN GAA850 act: increases GAA850 frataxin promoter reporter activity | HEK293 lucGAA850 FXN promoter luciferase reporter, 24 h; percent of 10 µM SAHA response | actives 0.56% (n = 360,000) | activation, % at 6 µM;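 active = activation above the average of all compounds screened plus 3 SD, cutoff fixed separately per campaign, cut at about 7.5% in these data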
Each line names hits and unclear results; the compound was inactive in the other large screens.

O=C(Nc1ccc(CN2CCOCC2)cc1)c1cccc(F)c1	MITF TRPM1 HTS 88 (no result: Wnt act)
COc1ccc(NC(=O)c2ccc(OCC3CCCO3)cc2)cc1Cl (centres undefined)	esBAF inh 42
Cc1cccc(S(=O)(=O)N2CC[C@H]3[C@@H](CO)N(C)c4ccc(-c5cccc(C#N)c5)cc4[C@H]32)c1	none (no result: MITF TRPM1 HTS, Wnt act, FXN GAA850 act)
O=C(NCc1cccs1)Nc1ccc2c(c1)OCO2	esBAF inh 63 (no result: MITF TRPM1 HTS, Wnt act)
Clc1cc(Cl)c(OCc2nc(-c3ccccn3)no2)cc1Cl	Wnt act 51 (no result: MITF TRPM1 HTS)
Nc1nc2ccc(C(=O)Nc3ccccc3)cc2s1	esBAF inh 50.8 (no result: Wnt act)
COC(=O)c1ccc(/C=N/Nc2nc(-c3ccc(C)cc3)cs2)cc1	none (no result: Wnt act)
CC=Cc1ccc2n(c1=O)C[C@H]1[C@H](CO)[C@@H](C(=O)NCCC)[C@@H]2N1S(=O)(=O)c1cn(C)cn1 (mixture of isomers)	none (no result: MITF TRPM1 HTS, Wnt act, FXN GAA850 act)
O=C(C[C@@H]1C=C[C@@H](NC(=O)Nc2ccccc2F)[C@H](CO)O1)NCc1ccc(F)cc1	none (no result: MITF TRPM1 HTS, Wnt act, FXN GAA850 act)
C[C@@H]1CN([C@H](C)CO)C(=O)c2cc(NC(=O)CCCN(C)C)ccc2O[C@@H]1CN(C)S(=O)(=O)c1ccc(F)cc1	none (no result: MITF TRPM1 HTS, Wnt act, FXN GAA850 act)
O=C(Nc1cccc2ccccc12)OCc1ccccc1	esBAF inh 61
Oc1cc(Nc2ccccc2)cc2cccnc12	Wnt act 79.8
CCc1c(C)nc2ccc(Br)cc2c1Cl	esBAF inh 53.3 (no result: MITF TRPM1 HTS, Wnt act)
O=C(Nc1cccc2ccccc12)c1ccccc1	esBAF inh 51
O=C(CSc1nnc([C@@H]2CCCN2)o1)c1ccc(Cl)cc1	Wnt act 37.4
CCOC(=O)Nc1ccc2c3c(cccc13)-c1ccccc1-2	esBAF inh 46
Nc1ccc(N=Nc2ccccc2)cc1[N+](=O)[O-]	esBAF inh 62.2
Cc1occc1C(=O)N/N=C/c1ccc(OCc2ccccc2)cc1	esBAF inh 54, Wnt act 38 (no result: MITF TRPM1 HTS)
Cc1occc1C(=O)N/N=C/c1cccc2ccccc12	esBAF inh 69, MITF TRPM1 HTS 97
CC(c1ccco1)N(C(=O)C12CC3CC(CC(C3)C1)C2)c1ccccn1 (centres undefined)	none (no result: Wnt act)
CS(=O)(=O)Nc1ccc2c(c1)[C@@H]1C[C@H](CC(=O)NCc3ccc(Cl)cc3)O[C@H](CO)[C@@H]1O2	none (no result: MITF TRPM1 HTS, Wnt act, FXN GAA850 act)
CC(C)Sc1nc2ccccc2n1CC(N)=O	Wnt act 44.3 (no result: MITF TRPM1 HTS)
COc1ccc2nc(NC(=O)CCNC(=O)c3ccco3)sc2c1	esBAF inh 45, MITF TRPM1 HTS 110, Wnt act 42
O=C(C[C@H]1C=C[C@H](NC(=O)c2ccncc2)[C@@H](CO)O1)NCC1CCCCC1	none (no result: MITF TRPM1 HTS, Wnt act, FXN GAA850 act)
Cc1ccc(NC(=O)c2cn(-c3cccc(C)n3)cn2)cc1	MITF TRPM1 HTS 106 (no result: Wnt act)
COc1cccc(NC(=O)c2cnn(-c3ccccc3)c2C)c1	none (no result: MITF TRPM1 HTS)
COc1ccc(CN(C)C[C@@H]2Oc3c(NS(=O)(=O)c4c(C)noc4C)cccc3C(=O)N([C@H](C)CO)C[C@@H]2C)cc1	none (no result: MITF TRPM1 HTS, Wnt act, FXN GAA850 act)
Cn1cnc(S(=O)(=O)N[C@H]2C=C[C@@H](CC(=O)N3CCN(c4ccccc4)CC3)O[C@H]2CO)c1	none (no result: MITF TRPM1 HTS, Wnt act, FXN GAA850 act)
Fc1ccccc1NC(=S)NCCc1ccc(Cl)cc1	esBAF inh 59, MITF TRPM1 HTS inconclusive
CCN(CC)c1ccc(NC(=O)c2cc3ccccc3o2)c(C)c1	esBAF inh 45 (no result: Wnt act)
COc1ccc2nc(NC(=O)CCc3ccc(OC)c(OC)c3)sc2c1	none (no result: esBAF inh)
N#CCCN(C(=O)COC(=O)c1ccc2ccccc2n1)c1ccccc1	none
Cn1c(-c2ccc([N+](=O)[O-])cc2)nc2ccccc21	Wnt act 32.4
O=C(CCNC(=O)c1ccco1)Nc1nc2ccccc2s1	none
O=C(/C=C/c1ccc(F)cc1)NCCC1=CCCCC1	esBAF inh 78, Wnt act 65 (no result: MITF TRPM1 HTS)
CC(C)Oc1cccc(-c2cc(C(=O)N3CCN(c4ncccn4)CC3)c3ccccc3n2)c1	esBAF inh 59.6
O=P(NC1CCCCC1)(c1ccccc1)c1ccccc1	none
C[C@@H]1CCCCO[C@H](CN(C)C(=O)Nc2ccc(C(F)(F)F)cc2)[C@H](C)CN([C@@H](C)CO)C(=O)c2cc(NS(C)(=O)=O)ccc2O1	none (no result: MITF TRPM1 HTS, Wnt act, FXN GAA850 act)
COc1cc(Cl)ccc1OCc1cc(C(=O)N(C)C2CCOC2)no1 (centres undefined)	esBAF inh 55
COc1ccc(-c2cn3cc(C)ccc3n2)cc1Br	none (no result: esBAF inh)
COc1cccc(C(=O)Nc2ccc3c(C)cc(=O)oc3c2)c1	Wnt act 33
O=C(NC1CC1)c1ccc2c(Cl)c3c(nc2c1)CCCC3	esBAF inh 47.1
COCCNC(=O)C[C@H]1CC[C@H]2[C@@H](COC[C@H](O)CN2C(=O)Nc2ccc3c(c2)OCO3)O1	none (no result: MITF TRPM1 HTS, Wnt act, FXN GAA850 act)
O=C(N/N=C/c1cccc2ccccc12)c1cccs1	esBAF inh 67.4, Wnt act 34.4
CCN(CC)S(=O)(=O)c1ccc(-c2cn3ccccc3n2)cc1	none (no result: MITF TRPM1 HTS, Wnt act)
O=c1c2c(nc3cc(-c4ccc(F)cc4)[nH]n13)CCC2	MITF TRPM1 HTS 87 (no result: esBAF inh)
CC(=O)c1c(C)[nH]c(C(=O)OCC(=O)NCCc2ccc(F)cc2)c1C	none
COCC(=O)Nc1ccc2c(c1)C(=O)N(C)[C@@H]1CC[C@H](CC(=O)NCc3ccc(OC)cc3)O[C@H]1CO2	none (no result: MITF TRPM1 HTS, Wnt act, FXN GAA850 act)
COc1ccc(OC(=O)c2c(C)nn(-c3ccccc3)c2C)cc1	esBAF inh 71
O=C(C[C@H]1CC[C@H]2[C@@H](COC[C@@H](O)CN2C(=O)c2ccccc2)O1)Nc1nccs1	none (no result: MITF TRPM1 HTS, Wnt act, FXN GAA850 act)
CCCC(=O)N1CCC1(C)C(=O)Nc1cc(-c2ccccc2)nn1C (centres undefined)	esBAF inh 55, Wnt act 33 (no result: MITF TRPM1 HTS)
c1ccc(-c2cc3nc(NCc4ccc5c(c4)OCO5)ccn3n2)cc1	esBAF inh 52 (no result: MITF TRPM1 HTS)
COc1ccc(S(=O)(=O)Nc2ccc3c(c2)C(=O)N([C@H](C)CO)C[C@H](C)[C@@H](CN(C)C(=O)NC2CCCCC2)OCCCC[C@@H](C)O3)cc1	none (no result: MITF TRPM1 HTS, Wnt act, FXN GAA850 act)
C[C@H](CO)N1C[C@H](C)[C@H](CN(C)C(=O)CN(C)C)Oc2cc(-c3ccc(C#N)cc3)ccc2S1(=O)=O	none (no result: MITF TRPM1 HTS, Wnt act, FXN GAA850 act)
COc1ccc2c(-c3cc4ccc(OCc5ccc(F)cc5)cc4oc3=O)cc(=O)oc2c1	none (no result: esBAF inh, Wnt act)
COC(=O)Cn1c(SCc2ccccc2)nc2ccccc21	esBAF inh 48.5 (no result: Wnt act)
C/C(=N\O)c1ccc(N2C(=O)C3CC=C(Cl)CC3C2=O)cc1 (centres undefined)	esBAF inh 73, MITF TRPM1 HTS inconclusive, Wnt act 59
COc1ccc(NC(=O)N2CCc3ccccc3C2)c(OC)c1	esBAF inh 54
COc1cc2c(cc1OC)-c1cc(Nc3ccc(C(=O)O)cc3)nc(=O)n1CC2	none
COc1cc(OC)c2c(c1)O/C(=C\c1ccccc1)C2=O	esBAF inh 58 (no result: MITF TRPM1 HTS)
O=C(Nc1cccc(F)c1)Nc1ccc2c(c1)CCC2	esBAF inh 63.9, MITF TRPM1 HTS inconclusive, Wnt act 34.0
Cc1cccc(OCCN2C(=O)c3ccccc3C2=O)c1	none (no result: esBAF inh)
Cc1ccc2nc(-c3ccc(NC(=O)COC(=O)c4ccc(Br)o4)cc3)sc2c1	none (no result: esBAF inh, Wnt act)
